Source: PubChem (National Center for Advancing Translational Sciences (NCATS))
Gal4-VP16 FLuc – inhibits Gal4-VP16 luciferase reporter, ROR gamma counter-screen. Drosophila S2 Gal4-VP16 UAS-luciferase, luminescence, 20 h. Potency, µM (titrated, usually from 53.6 µM), actives largely listed as inhibitors. 310,000 compounds, 3.5% hits. AID 2546;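 further: Gal4-VP16 expression switched on by copper sulfate through the metallothionein promoter; nearly all actives have a fitted effect of over 50% in size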
RORg inh – blocks mouse ROR gamma transcriptional activity; P51450; Drosophila S2 Gal4-RORgamma UAS-luciferase reporter, 20 h; AID 2551; Potency, µM (series often up to 53.6 µM), usual class: inhibitors; 310,000 compounds, 5.4% hits; further: nearly all actives have a fitted effect of over 60% in size
Target sequence (P51450 whole entry, looked up, the tested form may be a part): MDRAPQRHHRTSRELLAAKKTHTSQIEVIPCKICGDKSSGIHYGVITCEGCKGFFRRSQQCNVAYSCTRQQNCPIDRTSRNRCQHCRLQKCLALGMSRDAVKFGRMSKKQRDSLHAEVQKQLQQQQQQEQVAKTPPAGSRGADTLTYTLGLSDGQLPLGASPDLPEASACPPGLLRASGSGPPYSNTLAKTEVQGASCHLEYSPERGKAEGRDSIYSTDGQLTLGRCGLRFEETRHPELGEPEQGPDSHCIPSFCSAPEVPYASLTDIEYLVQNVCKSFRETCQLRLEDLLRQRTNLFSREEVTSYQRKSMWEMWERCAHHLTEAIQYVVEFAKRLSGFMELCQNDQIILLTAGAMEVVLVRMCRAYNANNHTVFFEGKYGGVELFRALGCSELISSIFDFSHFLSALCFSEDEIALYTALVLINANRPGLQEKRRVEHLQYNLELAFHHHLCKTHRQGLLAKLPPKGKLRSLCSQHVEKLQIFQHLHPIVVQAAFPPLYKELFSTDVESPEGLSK
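Read-out: Photinus luciferase luminescence; inhibitors lower reporter signal. Insect Schneider cells with Gal4-ROR gamma fusion under metallothionein promoter, UAS reporter; 700 uM final copper sulfate induction, 20 hr, ambient temperature.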
IL1B secr inh – inhibitors of inflammasome signaling (IL-1 beta secretion); activity change, % at 57.5 µM; 360,000 compounds, 4.7% hits; THP-1 LPS/ATP IL-1B secretion, AlphaLISA, 16 h; active compounds read low; in the data active means activity change below about -50%; inconclusive means mostly about -30% to -49%
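Secreted IL-1B measured by AlphaLISA bead assay after 16 h compound exposure of THP-1 cells; compounds (final up to 57.5 uM) added 1 h before LPS (250 ng/mL) and ATP (1.25 mM) stimulation; lower signal means less secretion.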
MCF10A rerep – inducers of DNA re-replication in MCF 10A breast cells | MCF 10A DNA re-replication, Hoechst nuclear intensity, 48 h | Potency, µM (series often up to 46.1 µM), most hits filed as activators | 350,000 compounds, 2.9% hits | AID 624296; further: nearly all actives have a fitted effect of over 50% in size
SW480 rereplic – inducers of DNA re-replication in SW480 colon cancer cells. SW480 DNA re-replication, Hoechst DNA content imaging, 48 h. Potency, µM (titrated, usually from 46.1 µM), actives largely listed as activators. 340,000 compounds, 1.8% hits; further: nearly all actives have a fitted effect of over 55% in size
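Per well, 250 cells were exposed to pinned compound for 48 hr. Nuclear DNA was visualised with Hoechst (40 min, 37 C) and total object intensity recorded by fluorescence scanning.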
Each line names hits and unclear results; the compound was inactive in the other large screens. Rows were chosen to be rich in hits. Some 11% of all compounds tested hit in one or more screens of this group. Unless noted, the call rests on the fitted dose curve; in most records, active means well fitted curve in the direction sought with a large enough effect; inconclusive means small, poorly fitted or top-dose-only effect, or another doubt; inactive means no such curve, though single readings can be large; an effect the other way counts as inactive or inconclusive.

COc1ccc(-c2cc(C(F)(F)F)n3ncc(C(=O)NCc4ccco4)c3n2)cc1	MCF10A rerep inconclusive
O=C(CSc1ncnc2c1cnn2-c1ccccc1)Nc1ccc2c(c1)OCO2	MCF10A rerep 15µM
CCCC/C=C1/CCC(CN(C)C)C1=O (stereo unspecified)	MCF10A rerep 5.8µM, SW480 rereplic inconclusive (no result: Gal4-VP16 FLuc, RORg inh)
O=C1NC[C@H](Cc2ccccc2)N(C[C@H]2CCCN2C[C@H](Cc2ccccc2)N2C[C@H](Cc3ccccc3)N(CC3CCCCCC3)C(=O)C2=O)C1=O	IL1B secr inh -69, MCF10A rerep inconclusive, SW480 rereplic inconclusive (no result: Gal4-VP16 FLuc, RORg inh)
CCCC[C@@H](NC(=O)[C@@H](Cc1cn(C(=O)OC)c2ccccc12)NC(=O)[C@H](CC(C)(C)C)NC(=O)N1[C@H](C)CCC[C@@H]1C)C(=O)O	none (no result: IL1B secr inh, MCF10A rerep, SW480 rereplic)
O=C1[C@H](Cc2ccccc2)NCC=CC[C@@H](c2ccc(Cl)cc2)N1Cc1ccc(Cl)cc1	IL1B secr inh -59.7, MCF10A rerep inconclusive (no result: Gal4-VP16 FLuc, RORg inh)
O=C(NCCC1=CCCCC1)c1cc(-c2ccncc2)nc2ccccc12	IL1B secr inh -83
CCN1C(C)=C(C(=O)OC)C(c2ccccc2)N2C(=O)[C@@]3(C(=O)OC)O[C@@]12C1C(=O)CCCC13 (stereo partly specified)	none (no result: IL1B secr inh, MCF10A rerep, SW480 rereplic)
CC(C)OC1=CC(=O)OC(c2cccc(Cl)c2)C1 (stereo unspecified)	none (no result: Gal4-VP16 FLuc, RORg inh, MCF10A rerep, SW480 rereplic)
CC1=CC(c2ccccc2)n2ncnc2N1 (stereo unspecified)	none (no result: Gal4-VP16 FLuc, RORg inh)
CC(C)c1ccccc1NC(=O)CN1C(=O)c2ccccc2C1=O	none
Cn1c(=O)c2c(nc(NCc3ccco3)n2CCc2ccccc2)n(C)c1=O	Gal4-VP16 FLuc 7.9µM, RORg inh 13µM
Cc1cccc(NC(=S)N2CCN(Cc3ccccc3)CC2)c1C	Gal4-VP16 FLuc inconclusive, RORg inh 8.91µM, MCF10A rerep inconclusive
Cc1ccc(N(CCC#N)C(=O)CCl)cc1C	RORg inh inconclusive, IL1B secr inh -98, MCF10A rerep 23µM, SW480 rereplic 7.3µM
O=C(Nc1nccs1)c1ccc(F)c(S(=O)(=O)N2CCOCC2)c1	none
Brc1ccc(/C=N/Nc2nc3ccccc3o2)cc1	Gal4-VP16 FLuc inconclusive, RORg inh 8.9µM
CCCn1cnc2c(SCc3ccccc3)nc(N)nc21	none (no result: Gal4-VP16 FLuc, RORg inh)
Cc1cc([N+](=O)[O-])ccc1NCc1ccccc1[N+](=O)[O-]	IL1B secr inh -71
CCCc1nn2c(=O)cc(COc3ccc(NC(=O)c4ccco4)cc3)nc2s1	none
O=C(NCC1COc2ccccc2O1)c1ccc(Br)s1 (stereo unspecified)	IL1B secr inh -72
COc1ccccc1CN1CC[C@@]2(CCCN(S(C)(=O)=O)C2)C1	none (no result: IL1B secr inh, MCF10A rerep, SW480 rereplic)
CCCCn1c(=NC(=O)c2ccco2)c(C(=O)OCC)cc2c(=O)n3ccccc3nc21	MCF10A rerep inconclusive
CC(C)[C@@H]1CC[C@@H](C)c2c(-c3ccccc3)n[nH]c21	Gal4-VP16 FLuc inconclusive, RORg inh 15.8µM, MCF10A rerep inconclusive
Cc1cccc(-c2n[nH]nc2C2=CC(=O)CC(C)(C)C2)c1	none (no result: Gal4-VP16 FLuc, RORg inh, MCF10A rerep, SW480 rereplic)
CNC(=S)N/N=C/c1c(Cl)cccc1Cl	Gal4-VP16 FLuc 6.3µM, RORg inh 3.2µM
COc1ccc(-n2c(COc3cccc(C)c3)n[nH]c2=S)cc1	Gal4-VP16 FLuc 5.01µM, RORg inh 3.55µM
CCOCCCn1c(=NC(=O)c2cccnc2)c(C(=O)OCC)cc2c(=O)n3ccccc3nc21	MCF10A rerep inconclusive, SW480 rereplic inconclusive
Cc1ccc(-c2cc(C(=O)N3CC4(C)CC3CC(C)(C)C4)no2)cc1 (stereo unspecified)	none (no result: Gal4-VP16 FLuc, RORg inh)
Cc1ccccc1NC(=S)NC1CCCC1	Gal4-VP16 FLuc 8.91µM, RORg inh 7.94µM
COC(=O)NC(c1ccc2ccccc2c1)C(C(C)=O)C(=O)OC (stereo unspecified)	none (no result: IL1B secr inh, MCF10A rerep, SW480 rereplic)
Cc1cc(=O)oc2cc(O)cc(O)c12	IL1B secr inh -67.1, SW480 rereplic inconclusive
COc1ccc(/C=C/C(=O)N2CCNC(=O)C2)c(OC)c1	MCF10A rerep 1.03µM
O=C(c1ccco1)N1CCN(C(=O)N2CCOCC2)CC1	MCF10A rerep inconclusive, SW480 rereplic 0.16µM
CCN(CC)c1ccc(-c2nn3c(-c4cccnc4)nnc3s2)cc1	Gal4-VP16 FLuc inconclusive, MCF10A rerep 5.17µM, SW480 rereplic 20.6µM
COc1ccc(C(=O)c2ccc(OC)cc2OC)cc1	MCF10A rerep 16.4µM, SW480 rereplic inconclusive
CC(=O)Nc1ccc(Nc2nc(-c3sc(C)nc3C)cs2)cc1	RORg inh inconclusive, IL1B secr inh -50.4, MCF10A rerep inconclusive
S=c1nc(-c2ccccc2)c(-c2ccccc2)n[nH]1	RORg inh 8.9µM
S=C1NC2=C(CCCC2=C2SCCS2)C(c2ccccc2)N1 (stereo unspecified)	Gal4-VP16 FLuc inconclusive, RORg inh 7.08µM, IL1B secr inh -83.5, SW480 rereplic inconclusive
O=c1c(-c2ccccc2)nc2cnc(N3CCNCC3)nc2n1Cc1cccs1	none (no result: IL1B secr inh, MCF10A rerep, SW480 rereplic)
CN(C)c1cccc(CNC(=O)c2csc([C@H]3C[C@H](O)[C@@H](CO)O3)n2)c1	none (no result: Gal4-VP16 FLuc, RORg inh, MCF10A rerep, SW480 rereplic)
COc1ccc(NC(=O)CC2C(=O)N(c3ccc(Cl)cc3)C(=S)N2NC(=O)c2cccc(F)c2)cc1 (stereo unspecified)	Gal4-VP16 FLuc 18µM, RORg inh 10µM, MCF10A rerep inconclusive
CC(CCc1ccccc1)NC(=O)C1CCN(S(=O)(=O)c2cnc[nH]2)CC1 (stereo unspecified)	IL1B secr inh -55 (no result: Gal4-VP16 FLuc)
CCN1CCN(c2nc3c(c(=O)[nH]c(=O)n3C)n2Cc2cccc(C)c2)CC1	none (no result: Gal4-VP16 FLuc, RORg inh, MCF10A rerep, SW480 rereplic)
CCC/C=C(\CCC)C(NC(=O)c1ccccc1)c1ccccc1 (stereo unspecified)	RORg inh inconclusive (no result: IL1B secr inh, MCF10A rerep, SW480 rereplic)
O=C(Cc1ccccc1)NCC1COc2ccccc2O1 (stereo unspecified)	none (no result: Gal4-VP16 FLuc, RORg inh)
Cc1ccc(S(=O)(=O)N(C)C)cc1NC(=O)c1cc(C(C)(C)C)nn1Cc1ccccc1	SW480 rereplic inconclusive
FC(F)(F)c1nc(NCc2ccccc2)c2nnn(Cc3ccccc3)c2n1	RORg inh 8.9µM
N=c1c(S(=O)(=O)c2ccccc2)cc2c(=O)n3ccccc3nc2n1CCCN1CCOCC1	SW480 rereplic inconclusive
Cc1occc1C(=O)N/N=C/c1c(O)ccc2ccccc12	Gal4-VP16 FLuc 18µM, RORg inh 4µM, MCF10A rerep inconclusive, SW480 rereplic 0.52µM
Cc1cc([N+](=O)[O-])ccc1NCc1cccc2ccccc12	IL1B secr inh -66 (no result: Gal4-VP16 FLuc, RORg inh)
COc1ccc(-n2c(C)cc(C3=NNC(=NC4CC4)SC3)c2C)cc1	Gal4-VP16 FLuc inconclusive, IL1B secr inh inconclusive, MCF10A rerep 9.2µM, SW480 rereplic inconclusive
Cn1c2ccccc2c(=O)c2cc(C#CC3(O)CCCCC3)ccc21	Gal4-VP16 FLuc 16µM, RORg inh 11µM, IL1B secr inh -53, MCF10A rerep inconclusive, SW480 rereplic inconclusive
Cc1cc(C2=NNC(=NC3CC3)SC2)c(C)n1Cc1ccco1	RORg inh inconclusive, MCF10A rerep 6.5µM (no result: SW480 rereplic)
